# Assay results as given in PubChem BioAssay.
# A number with no mark means an inactive call. This is one part of the list. Activity calls are given as the source filed them. Cut-off read from the data, not from the text of the source, unless noted: active = inhibition above about 42%; inactive = the rest.
# Key:
# [1] = molecular target: Photoreceptor-specific nuclear receptor (Homo sapiens) (UniProt Q9Y5X4); test: NR2E3 agonist confirmation in cells, cell-based, luminescence, CHO-S two-hybrid (AID 624378;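 active = average inhibition above a cutoff equal to the mean inhibition of all tested compounds plus one SD, cut at about 70% in these data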;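 note: 0% = DMSO in NR2E3 cells and 100% = DMSO in cells lacking NR2E3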); details: CHO-S mammalian two-hybrid NR2E3-NCOR, luciferase luminescence; at 3.98 µM; active compounds read high
# Sequence of Photoreceptor-specific nuclear receptor (Homo sapiens) (Q9Y5X4 whole entry, looked up, the tested form may be a part): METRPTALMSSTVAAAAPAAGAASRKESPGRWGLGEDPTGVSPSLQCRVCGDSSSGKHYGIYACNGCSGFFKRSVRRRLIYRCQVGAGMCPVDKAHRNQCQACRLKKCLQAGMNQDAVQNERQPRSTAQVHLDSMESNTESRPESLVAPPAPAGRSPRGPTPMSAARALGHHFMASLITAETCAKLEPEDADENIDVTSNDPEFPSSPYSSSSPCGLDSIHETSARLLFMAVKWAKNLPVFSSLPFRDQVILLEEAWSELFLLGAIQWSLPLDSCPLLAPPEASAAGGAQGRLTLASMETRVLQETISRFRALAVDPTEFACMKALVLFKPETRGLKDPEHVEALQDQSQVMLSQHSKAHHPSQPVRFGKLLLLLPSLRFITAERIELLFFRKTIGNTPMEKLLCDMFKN
# [2] = GAL4-VP16 reporter modulators, confirmation, counter-screen for NR2E3 agonist project, cell-based, luminescence, CHO-S, high throughput (AID 624379;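 active = mean inhibition above a cutoff equal to the average over all tested compounds plus one standard deviation, cut at about 70% in these data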;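 note: luciferase from a UAS reporter driven by GAL4-VP16 transactivation; 0% = DMSO with VP16-transfected cells and 100% = DMSO with cells lacking VP16; higher means less reporter light so more repression of VP16 activity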); details: CHO-S GAL4-VP16 luciferase reporter, at 3.98 µM, active compounds read high
# [3] = molecular target: Receptor-interacting serine/threonine-protein kinase 2 (Homo sapiens) (UniProt O43353); test: NOD2-RIPK2 binding disruptors, retest, confirmation, fluorescence, CHO cells, BLA complementation, triplicate (AID 624370;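 active = mean inhibition across replicates above a set limit taken from the earlier primary screen, cut at about 21% in these data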;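 note: 0% = DMSO-only wells and the high end = clavulanate BLA-blocked wells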); details: CCF4 FRET, at 4.98 µM, active compounds read high
# Sequence of Receptor-interacting serine/threonine-protein kinase 2 (Homo sapiens) (O43353 whole entry, looked up): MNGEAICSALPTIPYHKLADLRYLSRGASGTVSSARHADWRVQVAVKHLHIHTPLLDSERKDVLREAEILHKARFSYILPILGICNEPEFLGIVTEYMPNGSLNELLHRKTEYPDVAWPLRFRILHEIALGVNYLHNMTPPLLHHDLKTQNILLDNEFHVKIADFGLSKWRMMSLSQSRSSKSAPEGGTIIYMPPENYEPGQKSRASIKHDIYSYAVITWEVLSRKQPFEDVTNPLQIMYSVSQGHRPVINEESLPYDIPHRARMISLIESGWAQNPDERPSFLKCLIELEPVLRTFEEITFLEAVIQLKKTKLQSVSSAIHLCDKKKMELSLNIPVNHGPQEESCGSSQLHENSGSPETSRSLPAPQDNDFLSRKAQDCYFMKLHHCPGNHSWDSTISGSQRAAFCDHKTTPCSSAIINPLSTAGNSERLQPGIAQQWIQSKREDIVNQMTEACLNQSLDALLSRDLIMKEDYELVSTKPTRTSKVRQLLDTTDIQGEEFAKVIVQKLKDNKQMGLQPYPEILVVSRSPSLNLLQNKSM
# [4] = beta-lactamase reporter inhibitors in CHO cells, confirmation, artefact control for NOD2-RIPK2 interaction inhibitor project, cell-based, CHO-K1 CMV-bla, CCF4 FRET, fluorescence (AID 624371;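 active = mean inhibition above the low-control mean inhibition plus three low-control SD, cut at about 11% in these data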;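 note: 0% = DMSO only wells and 100% = clavulanate high control wells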); details: CCF4 FRET ratio, counterscreen, at 4.98 µM, active compounds read high
# [5] = test system: transactivating tegument protein VP16 (Human herpesvirus 1); test: VP16 transactivation reporter inhibitors, counter-screen for SRC2 inhibitor project, cell-based, luminescence, single concentration (AID 652007; in the data active = inhibition above about 36%); details: cell-based VP16 transactivation luciferase reporter, at 8.9 µM, active compounds read high
# [6] = molecular target: Nuclear receptor coactivator 2 (Homo sapiens) (UniProt Q15596); test: SRC2 coactivator transcriptional activity inhibitors, confirmation, cell-based, luminescence, HEK293, triplicate (AID 652008;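 active = mean inhibition above 46.5%, the solvent-only control mean plus 3 SD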;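 note: 0% = DMSO-treated cells and 100% = Gossypol at 36 µM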); details: HEK293 GAL4-SRC2 luciferase reporter, at 8.9 µM, active compounds read high
# Sequence of Nuclear receptor coactivator 2 (Homo sapiens) (Q15596 whole entry, looked up, the tested form may be a part): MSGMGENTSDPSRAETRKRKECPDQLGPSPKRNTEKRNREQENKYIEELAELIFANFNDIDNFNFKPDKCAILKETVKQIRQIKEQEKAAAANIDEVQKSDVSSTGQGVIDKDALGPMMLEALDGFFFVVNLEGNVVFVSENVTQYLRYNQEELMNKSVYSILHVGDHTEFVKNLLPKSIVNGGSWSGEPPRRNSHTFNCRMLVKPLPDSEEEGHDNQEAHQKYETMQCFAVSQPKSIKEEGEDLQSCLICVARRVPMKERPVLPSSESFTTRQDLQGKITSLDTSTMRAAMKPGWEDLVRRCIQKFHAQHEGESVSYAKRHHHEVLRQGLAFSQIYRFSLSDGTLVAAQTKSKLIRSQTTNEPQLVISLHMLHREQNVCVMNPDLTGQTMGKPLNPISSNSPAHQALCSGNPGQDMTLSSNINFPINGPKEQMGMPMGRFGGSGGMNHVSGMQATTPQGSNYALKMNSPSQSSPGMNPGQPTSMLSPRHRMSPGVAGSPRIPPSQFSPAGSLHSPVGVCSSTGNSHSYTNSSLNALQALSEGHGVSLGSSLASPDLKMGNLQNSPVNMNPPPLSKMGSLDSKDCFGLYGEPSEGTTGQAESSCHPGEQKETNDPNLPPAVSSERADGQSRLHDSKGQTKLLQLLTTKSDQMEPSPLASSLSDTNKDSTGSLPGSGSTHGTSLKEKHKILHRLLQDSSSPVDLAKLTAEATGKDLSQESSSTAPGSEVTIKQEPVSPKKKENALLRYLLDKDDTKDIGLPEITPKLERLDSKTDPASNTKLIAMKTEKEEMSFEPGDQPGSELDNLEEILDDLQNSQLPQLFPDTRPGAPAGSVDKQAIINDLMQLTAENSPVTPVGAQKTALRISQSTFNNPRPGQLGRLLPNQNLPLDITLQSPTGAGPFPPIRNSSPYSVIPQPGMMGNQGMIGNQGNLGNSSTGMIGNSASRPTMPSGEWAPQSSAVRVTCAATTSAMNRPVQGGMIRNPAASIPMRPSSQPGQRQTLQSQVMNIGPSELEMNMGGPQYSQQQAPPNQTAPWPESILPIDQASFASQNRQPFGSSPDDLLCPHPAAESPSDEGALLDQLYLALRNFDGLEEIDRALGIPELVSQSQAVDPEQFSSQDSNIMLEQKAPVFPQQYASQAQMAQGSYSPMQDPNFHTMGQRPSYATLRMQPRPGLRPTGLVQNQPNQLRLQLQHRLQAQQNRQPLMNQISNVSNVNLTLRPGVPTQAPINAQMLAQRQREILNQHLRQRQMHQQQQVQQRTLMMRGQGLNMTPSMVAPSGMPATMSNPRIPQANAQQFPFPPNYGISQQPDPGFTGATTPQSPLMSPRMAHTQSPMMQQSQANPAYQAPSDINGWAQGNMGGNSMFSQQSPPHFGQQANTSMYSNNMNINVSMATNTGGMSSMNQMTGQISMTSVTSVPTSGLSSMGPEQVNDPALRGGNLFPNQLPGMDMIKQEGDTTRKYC
# [7] = growth loss of phage-infected RecBCD+ E. coli, confirmation, RecBCD inhibitor project, absorbance, E. coli V66, T4 gene 2 phage (AID 651982;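 active = mean inhibition over triplicates exceeding the hit threshold derived in the original primary screen, cut at about 11% in these data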); details: E. coli V66 + T4 2- phage, growth OD; at 11.9 µM; active compounds read high
# [8] = E. coli viability inhibition, counter-screen for RecBCD inhibitor project, absorbance, high throughput (AID 651983; in the data active = inhibition above about 20%;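 note: E. coli strain V66 grown with compound alone and no phage infection; 0% = bacteria with DMSO vehicle only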); details: absorbance (OD) growth, at 11.9 µM, active compounds read high
# [9] = growth loss of phage-infected AddAB-carrying E. coli, confirmation, counter-screen for RecBCD inhibitor project, absorbance, E. coli V3065, T4 phage (AID 651984;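 active = mean inhibition above the solvent-only control wells' mean plus 3 SD, cut at about 22% in these data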;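 note: higher means less bacterial growth from phage killing when AddAB is blocked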); details: E. coli expressing H. pylori AddAB + T4 phage, OD growth; at 11.9 µM; active compounds read high; gene 2 mutant T4, recBCD-deleted host
# [10] = test system: DAF-12 nuclear receptor (Heterodera glycines), GAL4-LBD fusion; test: H. glycines DAF-12 receptor agonists, confirmation, cell-based, luminescence, HEK293, GAL4-LBD fusion (AID 743050;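 active = mean activation over triplicate wells above the hit cutoff derived from the earlier primary screen, cut at about 11% in these data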;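 note: 0% = DMSO low control and 100% = 2 mM sodium butyrate high control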); details: HEK293 GAL4-hgDAF12 luciferase reporter, agonist mode; at 6.8 µM; active compounds read high; percent of butyrate response
# [11] = molecular target: Oxysterols receptor LXR-beta (Homo sapiens) (UniProt P55055); test: LXR agonists, Gal4 luciferase reporter, confirmation, counter-screen for hgDAF-12 agonist project, cell-based, luminescence, HEK293, H. glycines campaign (AID 743051;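 active = mean activation of the triplicate above a set limit carried over from the primary screen, none filed active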); details: 24 h, at 6.8 µM, active compounds read high
# Sequence of Oxysterols receptor LXR-beta (Homo sapiens) (P55055 whole entry, looked up, the tested form may be a part): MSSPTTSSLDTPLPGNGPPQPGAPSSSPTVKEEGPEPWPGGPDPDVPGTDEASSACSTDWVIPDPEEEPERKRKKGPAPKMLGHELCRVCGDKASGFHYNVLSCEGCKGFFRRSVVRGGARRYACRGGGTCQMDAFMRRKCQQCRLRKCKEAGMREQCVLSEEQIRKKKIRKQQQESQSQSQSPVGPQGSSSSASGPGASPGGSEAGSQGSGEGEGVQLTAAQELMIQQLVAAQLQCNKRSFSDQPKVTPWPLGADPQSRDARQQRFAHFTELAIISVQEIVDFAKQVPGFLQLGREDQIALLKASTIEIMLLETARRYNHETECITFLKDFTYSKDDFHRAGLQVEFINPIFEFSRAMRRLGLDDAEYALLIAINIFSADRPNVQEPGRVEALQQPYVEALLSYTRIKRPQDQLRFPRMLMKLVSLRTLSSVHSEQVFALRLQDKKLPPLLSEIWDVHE
# [12] = StAR promoter reporter inhibitors, counter-screen for LRH-1 inverse agonist project, cell-based, luminescence, high throughput (AID 651611; in the data active = inhibition above about 28%); details: StAR promoter luciferase reporter counterscreen, at 3.6 µM, active compounds read high
# [13] = molecular target: Nuclear receptor subfamily 5 group A member 2 (Homo sapiens) (UniProt O00482); test: LRH-1 (NR5A2) inverse agonists, retest, confirmation, cell-based, luminescence (AID 651613); details: cell-based LRH-1 luciferase reporter, inverse agonism; at 3.6 µM; active compounds read high;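 note: HEK293T cells co-transfected with LRH-1 and StAR promoter luciferase reporter; 0% = vehicle wells and 100% = parental cells lacking receptor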
# Sequence of Nuclear receptor subfamily 5 group A member 2 (Homo sapiens) (O00482 whole entry, looked up): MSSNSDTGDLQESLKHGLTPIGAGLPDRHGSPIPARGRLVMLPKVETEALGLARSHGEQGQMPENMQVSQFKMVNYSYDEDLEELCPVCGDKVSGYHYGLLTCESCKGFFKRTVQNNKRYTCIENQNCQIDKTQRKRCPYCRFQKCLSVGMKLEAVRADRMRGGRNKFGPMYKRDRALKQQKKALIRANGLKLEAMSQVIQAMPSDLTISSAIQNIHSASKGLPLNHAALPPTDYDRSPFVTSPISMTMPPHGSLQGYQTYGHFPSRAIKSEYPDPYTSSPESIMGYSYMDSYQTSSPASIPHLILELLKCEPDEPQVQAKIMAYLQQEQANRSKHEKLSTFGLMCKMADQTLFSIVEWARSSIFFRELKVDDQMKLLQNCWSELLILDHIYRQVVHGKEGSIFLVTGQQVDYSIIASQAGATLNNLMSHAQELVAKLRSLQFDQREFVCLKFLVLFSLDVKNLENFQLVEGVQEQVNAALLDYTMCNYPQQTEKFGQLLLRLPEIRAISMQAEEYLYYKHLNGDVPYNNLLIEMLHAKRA
# [14] = molecular target: Steroidogenic factor 1 (Homo sapiens) (UniProt Q13285); test: SF1 (NR5A1) inverse agonists, counter-screen for LRH-1 inverse agonist project, cell-based, luminescence, high throughput (AID 651614; in the data active = inhibition above about 44%;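 note: cells cotransfected with StAR promoter reporter and SF1 expression vector; 0% = vehicle on cells with receptor and 100% = vehicle on cells lacking receptor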); details: cell-based SF1 luciferase reporter, at 3.6 µM, active compounds read high
# Sequence of Steroidogenic factor 1 (Homo sapiens) (Q13285 whole entry, looked up, the tested form may be a part): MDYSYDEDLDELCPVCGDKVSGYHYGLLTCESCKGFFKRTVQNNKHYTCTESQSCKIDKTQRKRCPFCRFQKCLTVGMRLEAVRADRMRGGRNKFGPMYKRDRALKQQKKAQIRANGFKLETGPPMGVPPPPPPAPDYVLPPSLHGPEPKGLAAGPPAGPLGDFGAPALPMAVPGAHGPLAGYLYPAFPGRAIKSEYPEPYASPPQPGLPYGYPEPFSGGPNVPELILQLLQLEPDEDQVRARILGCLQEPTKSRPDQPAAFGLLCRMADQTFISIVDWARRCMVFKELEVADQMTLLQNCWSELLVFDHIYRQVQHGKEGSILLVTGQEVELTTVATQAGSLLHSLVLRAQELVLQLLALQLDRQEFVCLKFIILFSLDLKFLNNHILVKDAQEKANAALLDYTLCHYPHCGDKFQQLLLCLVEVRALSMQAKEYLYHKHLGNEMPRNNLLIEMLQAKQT
# [15] = VP16 transactivation reporter inhibitors, counter-screen for LRH-1 inverse agonist project, cell-based, luminescence, high throughput (AID 651615; in the data active = inhibition above about 33%); details: Gal4-VP16 luciferase reporter cells, at 3.6 µM, active compounds read high
smiles,measurement,setting,value
COc1ccc(CNS(=O)(=O)c2ccc(NC(=O)N3CCCCC3)cc2)cc1,inhibition,[1],55.3%
same,inhibition,[2],52.4%
Cc1cccc2sc(N(CCCN(C)C)C(=O)CCS(=O)(=O)c3ccccc3)nc12,inhibition,[3],25.4% (active)
same,inhibition,[4],7%
same,inhibition,[5],12%
same,inhibition,[6],32.5%
O=C(NN=Cc1ccc(N2CCOCC2)cc1)c1cc2ccccc2cc1O,inhibition,[3],0.56%
same,inhibition,[4],2.74%
O=C(/C=C/c1ccc([N+](=O)[O-])o1)NNC(=O)c1ccc(F)cc1,inhibition,[7],27.6% (active)
same,inhibition,[8],44.5% (active)
same,inhibition,[9],104% (active)
Cc1ccnc(NC(=O)C2CCN(S(=O)(=O)c3c(C)c(C)cc(C)c3C)CC2)c1,activation,[10],7.81%
same,activation,[11],0.16%
O=C(NCc1ccco1)c1ccc([N+](=O)[O-])o1,inhibition,[12],7.6%
same,inhibition,[13],60.5% (active)
same,inhibition,[14],59.6% (active)
same,inhibition,[15],-13.8%
CC(C)Cn1c(N)c(C(=O)NCC2CCCO2)c2nc3ccccc3nc21 (stereo not drawn),inhibition,[12],23.3%
same,inhibition,[13],42.8% (active)
same,inhibition,[14],37.3%
same,inhibition,[15],1.28%
O=C(Nc1nnc(C2=COCCO2)o1)c1ccc([N+](=O)[O-])s1,inhibition,[12],18.6%
same,inhibition,[13],49.4% (active)
same,inhibition,[14],40.3%
same,inhibition,[15],-6.2%
O=C(Cc1c(Cl)cccc1Cl)Nc1ccncc1,inhibition,[12],16.9%
same,inhibition,[13],53.1% (active)
same,inhibition,[14],45.4% (active)
same,inhibition,[15],-10%
C/C(=N\N1CCN(c2ccc(Cl)cc2)CC1)c1cccc([N+](=O)[O-])c1,inhibition,[12],12.5%
same,inhibition,[13],15.8%
same,inhibition,[14],21.2%
same,inhibition,[15],8.61%
Cc1cc2oc(=O)cc(C)c2cc1NC(=O)CCl,inhibition,[12],32.9% (active)
same,inhibition,[13],58.9% (active)
same,inhibition,[14],57.7% (active)
same,inhibition,[15],-57.1%
COc1cc2c(cc1OC)CN(C(=O)c1cc(=O)c3ccccc3o1)CC2,inhibition,[12],46.3% (active)
same,inhibition,[13],30.2%
same,inhibition,[14],40.7%
same,inhibition,[15],16%
CS(=O)(=O)N1CCc2cc(-c3csc(NC(=O)Cc4cccs4)n3)ccc21,inhibition,[12],12.6%
same,inhibition,[13],53.8% (active)
same,inhibition,[14],39.9%
same,inhibition,[15],42.8% (active)
CC1Cc2ccccc2N1C1=CC(=O)CC(C)(C)C1 (stereo not drawn),inhibition,[12],21.4%
same,inhibition,[13],55.3% (active)
same,inhibition,[14],51.9% (active)
same,inhibition,[15],-3.44%
CCCn1c(NC(=O)c2ccc([N+](=O)[O-])o2)nc2ccccc21,inhibition,[12],18.9%
same,inhibition,[13],51.3% (active)
same,inhibition,[14],21.2%
same,inhibition,[15],-2.27%
O=C(Cn1cnc2c(nnn2-c2ccccc2)c1=O)NCC1CCCO1 (stereo not drawn),inhibition,[12],-2.93%
same,inhibition,[13],16.6%
same,inhibition,[14],-2.18%
same,inhibition,[15],7.48%
Cc1ccc(NC(=O)CN2CCC(NC(=O)C3CCCCC3)CC2)c(Br)c1,inhibition,[12],11.8%
same,inhibition,[13],34%
same,inhibition,[14],44.9% (active)
same,inhibition,[15],7.56%
S=C(NCc1ccc(Cl)cc1)Nc1ccncc1,inhibition,[12],24.2%
same,inhibition,[13],80.9% (active)
same,inhibition,[14],72.8% (active)
same,inhibition,[15],35.1% (active)
Cc1ccc(NC(=O)COC(=O)C(NS(=O)(=O)c2ccc(Cl)cc2)C(C)O)cc1C (stereo not drawn),inhibition,[12],2.25%
same,inhibition,[13],61.8% (active)
same,inhibition,[14],43.2% (active)
same,inhibition,[15],-7.53%
COCCNc1ncnc2c1ncn2[C@H]1CN(CCc2ccccc2)C[C@@H](CO)O1,inhibition,[12],9.96%
same,inhibition,[13],28.4%
same,inhibition,[14],24.9%
same,inhibition,[15],3.57%
CN1C=C/C(=C\c2cc[n+](C)c3ccccc23)c2ccccc21,inhibition,[12],28.6% (active)
same,inhibition,[13],108% (active)
same,inhibition,[14],46.8% (active)
same,inhibition,[15],81.4% (active)
COc1ccc2nc(N3CCC(O)CC3)c(C#N)cc2c1,inhibition,[12],-24.2%
same,inhibition,[13],43.6% (active)
same,inhibition,[14],44.9% (active)
same,inhibition,[15],-30.6%
CC(=O)Nc1ccc(NC(=O)CSc2nc(N)c(NC(=O)c3ccco3)c(=O)[nH]2)cc1,inhibition,[12],13.1%
same,inhibition,[13],51.4% (active)
same,inhibition,[14],48.4% (active)
same,inhibition,[15],-7.2%
N#CCc1ccc(OCCCN2CCC(C(O)(c3ccccc3)c3ccccc3)CC2)cc1,inhibition,[12],8.39%
same,inhibition,[13],40.8%
same,inhibition,[14],27.8%
same,inhibition,[15],12.4%
COc1ccc(NC(=O)COC(=O)CNC(=O)c2cc(OC)c(OC)c(OC)c2)cc1,inhibition,[12],8.08%
same,inhibition,[13],42.9% (active)
same,inhibition,[14],50.5% (active)
same,inhibition,[15],-7.21%
